The list is not random: actives were taken first. Their share in the collection is about 1.2%.
NFkB transloc pot = enhances IL-1B driven NFkB nuclear translocation; HUVEC IL-1B NFkB p65 nuclear translocation imaging; activation, % at 2 µM; actives 0.3% (n = 94,000);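 active = activation above 40%, about the mean plus 3 SD, also judged a hit on visual image review; inconclusive = activation above 40% but not a hit on visual review; inactive = activation not above 40% and no visual hit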;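 also: percent activation is computed from the nuclear over cytoplasmic p65 intensity ratio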
IL1B NFkB inh = blocks IL-1B driven NFkB nuclear translocation in HUVEC cells. inhibition, % at 2 µM. HUVEC IL-1B NFkB p65 nuclear translocation imaging. actives 0.43% (n = 94,000);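 active = inhibition above about 30% together with a positive call from visual inspection of the well image, limit read from the data; inconclusive = inhibition above a set limit but visual check negative; inactive = inhibition not above a set limit, visual check negative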;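 also: nuclear over cytoplasmic p65 intensity ratio measured by imaging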
HUVEC tox IL1B = HUVEC cytotoxicity counter-screen, IL-1B stimulated; HUVEC cell count loss, Hoechst imaging; cell count reduction, % at 2 µM; actives 0.41% (n = 94,000); AID 845;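 active = cell count reduction more than 3 SD above the screen-wide mean, cut at about 70% in these data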
Smad3 inh = inhibitors of human Smad3 transcription factor binding; inhibition, % at 25 µM; P84022; TR-FRET Smad3/Dy647-FoxH1 peptide binding, europium anti-His; actives 0.29% (n = 88,000); AID 630;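 active = compounds that reduce the energy-transfer binding signal between the protein and its labelled peptide by more than half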
Target sequence (P84022 whole entry, looked up): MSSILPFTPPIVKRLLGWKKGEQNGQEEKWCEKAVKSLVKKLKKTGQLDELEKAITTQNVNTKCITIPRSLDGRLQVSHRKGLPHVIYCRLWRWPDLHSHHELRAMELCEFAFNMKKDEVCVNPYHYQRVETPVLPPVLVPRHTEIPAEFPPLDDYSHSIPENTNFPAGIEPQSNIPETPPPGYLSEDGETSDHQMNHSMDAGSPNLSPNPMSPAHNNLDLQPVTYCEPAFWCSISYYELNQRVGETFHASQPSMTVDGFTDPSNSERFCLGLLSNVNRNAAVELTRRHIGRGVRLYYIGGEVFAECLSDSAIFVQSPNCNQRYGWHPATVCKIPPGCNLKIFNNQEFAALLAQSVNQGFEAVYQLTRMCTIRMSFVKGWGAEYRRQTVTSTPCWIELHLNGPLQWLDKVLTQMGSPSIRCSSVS
Large screens that a line does not name were inactive; [ ] = another dose, or the depositor's remark.

c1ccc2c(c1)Sc1ccccc1N2C[C@H]1CN2CCC1CC2	Smad3 inh 77 (no result: NFkB transloc pot, IL1B NFkB inh, HUVEC tox IL1B)
N=C(N)n1cc(/C=N/N=C(N)N)cn1	none (no result: NFkB transloc pot, IL1B NFkB inh, HUVEC tox IL1B)
C[C@H]1CC[C@]2(NC1)O[C@H]1C[C@H]3[C@H]4CC=C5C[C@@H](O)CC[C@]5(C)[C@@H]4CC[C@]3(C)[C@H]1[C@@H]2C	none (no result: NFkB transloc pot, IL1B NFkB inh, HUVEC tox IL1B)
COc1cc2c(cc1OC)[C@]13CCN4CC5=CCO[C@@H](CC(=O)O)[C@H]([C@H]5C[C@H]41)[C@@H]3N2	Smad3 inh 88 (no result: NFkB transloc pot, IL1B NFkB inh, HUVEC tox IL1B)
C[C@]12CCC(=O)C=C1C[C@H](O)[C@@H]1[C@@H]2CC[C@@]2(C)[C@H]1CC[C@]2(C)O	none (no result: NFkB transloc pot, IL1B NFkB inh, HUVEC tox IL1B)
Cc1ccc(CS(=O)(=O)Cc2ccc(C(=O)N3CCC4(CC3)OCCO4)o2)cc1	none
COC(=O)C1CN(C#N)N(c2ccc(Cl)cc2)C12c1ccccc1-c1ccccc12 (stereo not drawn)	IL1B NFkB inh 65
O=[As](O)(O)c1ccc(NCc2ccccc2)cc1	none (no result: NFkB transloc pot, IL1B NFkB inh, HUVEC tox IL1B)
O=C1N[C@]2(CN3CCC2CC3)C(=O)N1CN(Cc1ccccc1)c1ccccc1	none (no result: NFkB transloc pot, IL1B NFkB inh, HUVEC tox IL1B)
Nc1nc2c(c(=S)[nH]1)[n]([Hg][c]1cc([N+](=O)[O-])ccc1O)c[n+]2[C@H]1O[C@H](CO)[C@@H](O)[C@@H]1O	none (no result: NFkB transloc pot, IL1B NFkB inh, HUVEC tox IL1B)
CCCCn1c(O)c(C=NC2CCCCC2N)c(=O)[nH]c1=O (stereo not drawn)	IL1B NFkB inh 99, HUVEC tox IL1B 84
COC(=O)c1c(C)ccc2c(O)c3c(cc12)C(=O)c1c2c(cc(O)c1C3=O)[C@@]1(C)O[C@@](C)(O2)[C@@H](O)[C@H](N(C)C)[C@H]1O	Smad3 inh 94 (no result: NFkB transloc pot, IL1B NFkB inh, HUVEC tox IL1B)
O=C(O)c1cccc([As]=[As]c2cccc(C(=O)O)c2)c1 (stereo not drawn)	Smad3 inh 55 (no result: NFkB transloc pot, IL1B NFkB inh, HUVEC tox IL1B)
CC1=NN(c2ccc(S(=O)(=O)O)cc2C)C(=[OH+])[C@@H]1N=Nc1cc(S(=O)(=O)O)ccc1C(=O)O.O.[Cr]	none (no result: NFkB transloc pot, IL1B NFkB inh, HUVEC tox IL1B)
CCCCCCn1c(O)c(C=NC2CCCCC2N)c(=O)[nH]c1=O (stereo not drawn)	none
CC1(C)CC(=N[N-]C(N)=[SH+])CC(C)(C)N1.CC1(C)CC(=N[N-]C(N)=[SH+])CC(C)(C)N1.[Ni]	Smad3 inh 68 (no result: NFkB transloc pot, IL1B NFkB inh, HUVEC tox IL1B)
O=C(O)C[C@@H]1OCC=C2CN3CC[C@]45c6ccccc6N[C@H]4[C@H]1[C@H]2C[C@H]35	none (no result: NFkB transloc pot, IL1B NFkB inh, HUVEC tox IL1B)
O=C(O)/C=C/c1ccc[c]([Sb](=[O])([OH])[OH])c1	Smad3 inh 90 (no result: NFkB transloc pot, IL1B NFkB inh, HUVEC tox IL1B)
COc1ccc(-c2cc(C(F)(F)F)n3nc(C(=O)N4CCC5(CC4)OCCO5)cc3n2)cc1OC	HUVEC tox IL1B 89
O=c1[nH]cnc2[nH]cc(CN3CCCCC3)c12	Smad3 inh 78 (no result: NFkB transloc pot, IL1B NFkB inh, HUVEC tox IL1B)
Cc1nc2c(=O)n(C)c(=O)nc-2n(C)n1	Smad3 inh 80
COC(=O)[C@@H]1c2cc3c(c(O)c2[C@@H](O)C[C@]1(C)O)C(=O)c1c(O)cc2c(c1C3=O)O[C@H]1O[C@]2(C)[C@@H](O)[C@H](N(C)C)[C@H]1O	none (no result: NFkB transloc pot, IL1B NFkB inh, HUVEC tox IL1B)
C[C@@H]1CC[C@@H]2N(C1)C[C@@H]1[C@](O)([C@H](O)C[C@]3(O)[C@H]4CC[C@@H]5[C@]6(O)O[C@@]4(C[C@@]13O)[C@@]5(C)CC[C@H]6O)[C@@]2(C)O	none (no result: NFkB transloc pot, IL1B NFkB inh, HUVEC tox IL1B)
CC1(C)CC(=O)C(C2(O)C(=O)NC(=O)NC2=O)=C(O)C1	Smad3 inh 65[fluorescence artefact?] (no result: NFkB transloc pot, IL1B NFkB inh, HUVEC tox IL1B)
O=C(Cn1cc(C(=O)c2ccccc2)c2ccccc21)NCc1ccco1	IL1B NFkB inh 93, HUVEC tox IL1B 88 (no result: Smad3 inh)
Cc1ccc2c(c1)C1CN(C)CCC1N2C(=O)Nc1cccc(C(F)(F)F)c1 (stereo not drawn)	IL1B NFkB inh 30
O=C(c1cc2ccccn2n1)N1CCC2(CC1)OCCO2	NFkB transloc pot inconclusive
COc1cc2cc(c1Cl)N(C)C(=O)C[C@H](OC(=O)C(C)C)[C@]1(C)O[C@H]1[C@@H](C)[C@H]1C[C@](O)(NC(=O)O1)[C@@H](OC)/C=C\C=C(\C)C2	none (no result: NFkB transloc pot, IL1B NFkB inh, HUVEC tox IL1B)
NNc1nncn1N	none (no result: NFkB transloc pot, IL1B NFkB inh, HUVEC tox IL1B)
CN1C[C@@H](C(=O)N[C@@]2(C)O[C@@]3(O)[C@H]4CCCN4C(=O)[C@@H](Cc4ccccc4)N3C2=O)C=C2c3cccc4[nH]cc(c34)C[C@@H]21	none (no result: NFkB transloc pot, IL1B NFkB inh, HUVEC tox IL1B)
Nc1ccnn1C1CCNCC1	none
C[C@]12CC[C@H](O[C@@H]3O[C@H](CO)[C@@H](O)[C@H](O)[C@H]3O)C[C@@H]1CC[C@@H]1[C@@H]2CC[C@]2(C)[C@@H](C3=CCOC3=O)CC[C@@]12O	Smad3 inh 56 (no result: NFkB transloc pot, IL1B NFkB inh, HUVEC tox IL1B)
O=[As](O)(O)c1ccc(Cc2ccc([As](=O)(O)O)cc2)cc1	Smad3 inh 79 (no result: NFkB transloc pot, IL1B NFkB inh, HUVEC tox IL1B)
COc1cccc2c1C(=O)c1c(O)c3c(c(O)c1C2=O)C[C@](O)(/C(C)=N/O)C[C@@H]3O[C@@H]1C[C@H](N)[C@@H](O)[C@H](C)O1	none (no result: NFkB transloc pot, IL1B NFkB inh, HUVEC tox IL1B)
COc1cc2c(cc1OC)[C@]13CC[N@+]4(C)CC5=CCO[C@@H]6CC(=O)N2[C@@H]1[C@@H]6[C@@H]5C[C@]34O	Smad3 inh 93 (no result: NFkB transloc pot, IL1B NFkB inh, HUVEC tox IL1B)
Cc1ccc2c(c1)CC1(CN2C)C(=O)NC(=O)N(CCC2=CCCCC2)C1=O (stereo not drawn)	NFkB transloc pot 66
CCOC(=O)[C@@H]1[C@H]2c3ccccc3-c3ccccc3[C@@H]2C[C@H]1O	none (no result: NFkB transloc pot, IL1B NFkB inh, HUVEC tox IL1B)
CN1CCC(n2nccc2N)CC1	IL1B NFkB inh 36
CC1(C)[C@@H]2CC[C@@]1(C)CN(CCC[N+](C)(C)C)C2	none (no result: NFkB transloc pot, IL1B NFkB inh, HUVEC tox IL1B)
CO[C@@H]([CH2][Hg][n]1cnc2c1c(=O)n(C)c(=O)n2C)CN1C(=O)c2ccccc2S1(=O)=O	Smad3 inh 64 (no result: NFkB transloc pot, IL1B NFkB inh, HUVEC tox IL1B)
CC(C)(O)/C=C/C(=O)[C@](C)(O)[C@H]1[C@H](O)C[C@@]2(C)[C@@H]3CC=C4[C@H](C=C(O)C(=O)C4(C)C)[C@@]3(C)C(=O)C[C@]12C	none (no result: NFkB transloc pot, IL1B NFkB inh, HUVEC tox IL1B)
Cc1ccc(CS(=O)(=O)CCC(=O)N2CCC3(CC2)OCCO3)cc1	HUVEC tox IL1B 92

High-throughput results: PubChem, several laboratories
